# Assay outcomes as filed in PubChem BioAssay.
# The sample as a whole holds a higher share of hits than the screen did.
# TcdB inh: TcdB glycohydrolase inhibition; AID 652162; actives 0.24% (n = 350,000); P18177; TcdB glycohydrolase enzymatic assay, plate reader; inhibition, % at 9.99 µM; in the data active = inhibition above about 10%
# BoNT F protease: inhibitors of Botulinum neurotoxin F light chain protease | actives 0.22% (n = 360,000) | inhibition, % at 10 µM | Multiplex microsphere protease cleavage assay, flow cytometry | AID 588497; in the data active = inhibition above about 35%, passing the limit was not always enough; inconclusive = no clear call, values can overlap the other calls; also: plate controls were buffer without enzyme for full effect and enzyme alone for no effect
# BoNT A protease: blocks Botulinum neurotoxin A light chain protease; multiplex microsphere protease substrate cleavage, flow cytometry; inhibition, % at 10 µM; actives 0.17% (n = 360,000); AID 588499; also: plate controls were buffer without enzyme for full effect and enzyme alone for no effect
# Anthrax LF inh2: blocks Bacillus anthracis lethal factor protease | actives 0.12% (n = 360,000) | AID 588501 | P15917 | inhibition, % at 10 µM | multiplex microsphere protease cleavage assay, LF; also: plate controls were buffer without enzyme for full effect and enzyme alone for no effect
# Autofluor counter: counter-screen for toxin protease inhibitors: compound fluorescence. compound autofluorescence counterscreen, microsphere flow cytometry; hits give high values. fluorescence intensity (test concentration not listed). actives 3.1% (n = 360,000); in the data active = fluorescence intensity above about 16000; inconclusive = no clear call, values can overlap the other calls
# The depositor's hits bear a star; ? = inconclusive; . = no result given. Rule as the data show it, unless noted: active = inhibition above about 30%; inconclusive = no clear call, values can overlap the other calls; inactive = below that.
SMILES,TcdB inh,BoNT F protease,BoNT A protease,Anthrax LF inh2,Autofluor counter
CSc1ccccc1C(=O)NCCCOC(C)C,1,1,4,0,21738*
O=C(Nc1nc(-c2ccc3c(c2)OCCO3)cs1)c1ccco1,1,-5,0,0,6117
CN(C)CCN1C(=O)c2oc3ccccc3c(=O)c2C1c1cccc(Br)c1 (stereo unspecified),.,2,-1,-1,11184
O=C(NCCc1ccccc1)c1noc2c1CCc1ccccc1-2,.,20,14,0,17456*
COc1ccc(S(=O)(=O)Cc2ccc(C(=O)NCCc3ccc(S(N)(=O)=O)cc3)o2)cc1,-6,-5,-1,-6,6111
O=C(Nc1cc([N+](=O)[O-])ccc1N1CCCC1)c1ccccc1,0,-1,0,-3,4138
Cc1noc(C)c1NC(=O)N(C)C[C@H]1Oc2ncc(C#CC(C)C)cc2C(=O)N([C@H](C)CO)C[C@H]1C,-3,.,.,.,.
COc1ccc(NC(=O)CN2C(=O)C(C)Oc3ccc(C)cc32)cc1 (stereo unspecified),1,?,0,11,4418
CCOc1ccc(N=CC2=C(O)CC(C)(C)CC2=O)cc1,.,-2,0,5,4936
Cc1ccc(/C=C2\SC(=S)N(CC3CCCO3)C2=O)o1 (stereo unspecified),-3,?,?,0,3638
COn1c(SCc2cccnc2)nc2ccccc2c1=O,.,-5,-1,-4,3366
CCOC(C(=O)OCCCN(CC)CC)(c1ccccc1)c1ccccc1,.,1,0,0,2031
CO[C@H]1CN(C)C(=O)c2cc(NC(=O)c3ccccc3)ccc2OC[C@@H](C)N(C(=O)CN(C)C)C[C@H]1C,1,.,.,.,.
O=C(c1ccco1)N1CCN(C(=O)C2CCN(S(=O)(=O)c3cccs3)CC2)CC1,.,6,4,5,18565*
CC1(C)COC2(OC1)C(=O)Nc1ccccc12,-1,1,0,-1,4445
CN1c2ccc(-c3ccccc3)cc2[C@@H]2[C@@H](CCN2C(=O)CN2CCOCC2)[C@H]1CO,0,.,.,.,.
COc1ccc(NC(=O)Nc2cccc3c2O[C@H](CN(C)Cc2ccc(C(=O)Nc4ccccc4N)cc2)[C@@H](C)CN([C@@H](C)CO)C3=O)cc1,2,.,.,.,.
CCOC(=O)C(C)(C)Sc1ncnc2nc[nH]c12,.,3,?,-1,23381*
Cc1csc(C(=O)O)c1NC(=O)c1ccc(F)cc1,2,-12,0,4,3044
Cc1ccccc1CN1CCNC1=O,.,-2,2,-9,19805*
CCCc1cc(C(=O)Nc2ccn(Cc3ccc(C)cc3)n2)no1,2,-4,-1,-2,4924
C=CCNC(=S)N/N=C1\CCS(=O)(=O)c2ccccc21,2,10,1,-12,3592
Cc1nn(CCC#N)c(NC(=O)c2ccc(Cl)cc2Cl)c1P(=O)(Nc1ccc([N+](=O)[O-])cc1)N1CCOCC1 (stereo unspecified),.,3,1,0,16178*
Cc1ccc(-c2nc3ccc([N+](=O)[O-])cc3[nH]2)cc1,12*,-2,0,-3,3479
COc1ccc(NC(=O)Nc2ccc3c(c2)C(=O)N([C@@H](C)CO)C[C@H](C)[C@H](CN(C)C(=O)Nc2c(C)noc2C)O3)cc1,-2,.,.,.,.
SMILES,TcdB inh,BoNT F protease,BoNT A protease,Anthrax LF inh2,Autofluor counter
Cc1ccc(C(=O)NCc2ccco2)cc1Br,.,6,?,-4,14302
CCCCn1c(=N)n(CC(O)COc2cccc(C)c2)c2ccccc21 (stereo unspecified),.,-6,-3,-4,23566*
CC1CN(c2nc3c(c(=O)n(C)c(=O)n3C)n2Cc2c(F)cccc2Cl)CC(C)O1 (stereo unspecified),.,6,4,-2,18917*
CCC(=O)N1CC2(CCN(Cc3cccnc3)CC2)c2c(n(C)c3cc(OC)ccc23)[C@@H]1CO,0,.,.,.,.
CN(C)CCN1C(=O)C(=O)/C(=C(/O)c2ccc(F)cc2)C1c1ccccc1F (stereo unspecified),.,3,1,-10,22555*
N#Cc1ccc(-c2ccc([C@H]3[C@H](CO)N4CCCCN(S(=O)(=O)c5ccccc5)C[C@@H]34)cc2)cc1,0,.,.,.,.
C[C@@H]1CCCCO[C@H](CN(C)C(=O)C2CCCCC2)[C@@H](C)CN([C@@H](C)CO)C(=O)c2cc(NS(=O)(=O)c3cn(C)cn3)ccc2O1,-1,.,.,.,.
COc1ccc(C(=O)Nc2nc3ccccc3[nH]2)cc1OC,1,-12,-4,-2,21383*
Cc1ccc(C(=O)NNC(=O)c2cc(OCC(F)(F)F)ccc2OCC(F)(F)F)cc1,.,-9,?,-2,21489*
O=C(CSCc1ccc(F)cc1)N1CCN(c2ccccc2)CC1,.,-3,-5,-1,23909*
CCOc1ccc(-c2noc(CCCC(N)=O)n2)cc1OC,2,-2,-1,-4,22255*
CC1(C)Cc2nc3nc(SCC(=O)NCCc4ccccc4)n(-c4ccccc4)c(=O)c3cc2CO1,.,4,1,-2,16362*
CCC(=NCCCN(CC)CC)c1c(O)n(-c2ccccc2)c(=O)[nH]c1=O,.,-3,-2,1,24318*
COc1cccc(-c2nc(CS(=O)(=O)CC(=O)NCCCOC(C)C)c(C)o2)c1,.,1,?,-4,21662*
CCC1Oc2ccccc2N(CC(=O)Nc2ccccc2OC)C1=O (stereo unspecified),.,5,?,-1,22225*
C[C@@H]1CN([C@H](C)CO)C(=O)c2cc(NS(=O)(=O)c3ccc(F)cc3)ccc2O[C@@H](C)CCCCO[C@H]1CN(C)C(=O)Nc1ccccc1,1,.,.,.,.
NC1=NC2(CCCCC2)N(c2cccc(Cl)c2)C(N)=N1,.,-3,-1,-1,16971*
Cc1cccc(C(=O)NCCN(C)C)c1,.,-2,1,-2,2855
CCNCCOC(c1ccccc1)c1ccccc1,.,2,?,-12,18751*
O=C(c1ccccc1[N+](=O)[O-])N1CCC(Cc2ccccc2)CC1,0,-3,-2,0,22923*
CCOc1ccc(N2C(=O)c3cccnc3C2=O)cc1,.,3,3,-3,19193*
O=C1C2C(C(=O)N1c1ccncc1)C1C=CC2C12CC2 (stereo unspecified),.,0,0,-2,3084
CC(C)Oc1cccc(-c2cc(C(=O)N3CCN(c4ncccn4)CC3)c3ccccc3n2)c1,.,-3,?,-3,23367*
CCCc1cc(=O)n2[nH]c(-c3ccco3)nc2n1,3,0,-1,-2,23273*
O=C(Nc1cccnc1)C1(c2ccc(Cl)cc2)CCCC1,.,16,?,-11,16176*
O=C(O)c1cc(S(=O)(=O)N2CCCCC2)ccc1F,.,-4,-3,-2,21594*
CC=Cc1ccc2n(c1=O)C[C@@H]1[C@@H](CO)[C@H](C(=O)NCc3ccccc3)[C@H]2N1Cc1ccccc1OC (mixture of isomers),0,.,.,.,.
CC1CN/C(=C\C(=O)c2ccccc2)C(=O)N1 (stereo unspecified),.,7,-1,-3,3001
CC(NS(=O)(=O)c1ccccc1)C(c1cccs1)N1CCN(c2ccccc2)CC1 (stereo unspecified),.,-7,-4,-3,17711*
